PMC5540273 (PLoS ONE, 2017)
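Further: kd values determined as follow-up on hits from a single-replicate KINOMEscan panel screen.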

Each compound was assayed on AURKA.
In the case of `Nc1ncnc2[nH]c(-c3ccccc3)nc12` [AH5015], the Kd is reported as > 10 µM. With `C[C@@H]1CCCCN1c1cc(-c2ccc3c(N)n[nH]c3c2)nc(N)n1` [GSK2258759] the Kd was > 10 µM. In the case of `Fc1cc(Cl)ccc1Nc1ccnc2cc(-c3ccc(CN4CCCCC4)o3)ccc12` [GW560116], the Kd is reported as > 10 µM. Work on `COc1cc2ncnc(Nc3ccc4nc(-c5ccccc5)[nH]c4c3)c2cc1OC.Cl` [GW282450] yielded a Kd of 2.3 µM. With `Clc1cc(Cl)cc(Nc2ccnc(Nc3cc(Cl)cc(Cl)c3)n2)c1` [GSK175726] the Kd was > 10 µM. Compound `COc1cc(Nc2nccc(N3CCC(NC(=O)Nc4cc(C)ccc4C)C3)n2)cc(OC)c1OC` (stereo not drawn) [GSK1379762] has a Kd of 1.1 µM. `COc1ccccc1CNC(=O)c1cc(C(=O)c2ccccc2C)c[nH]1` [GSK364507] was tested, and the Kd was > 10 µM.

Each compound was assayed on AURKB.
With `Cn1ccc2ncnc(Oc3ccc(NC(=O)Nc4ccccc4)cc3)c21` the Kd was 0.11 µM. `O=C(Nc1ccc2c(c1)OCO2)NC1CCN(c2ccnc(Nc3ccc(F)cc3)n2)C1` (stereo not drawn) [GSK1379724] gave a Kd of 6.9 µM. With `Cc1ccc(C(=O)Nc2ccc(Nc3ccnc4cc(-c5ccccn5)ccc34)cc2O)cc1.Cl` [GW440146] the Kd was 0.29 µM. With `Cn1ccc2ncnc(Oc3ccc(Nc4nc5ccccc5[nH]4)cc3)c21` the Kd was 0.059 µM. In the case of `COc1ccc(CNC(=O)NC2CCN(c3ccnc(Nc4cc(OC)c(OC)c(OC)c4)n3)C2)cc1` (stereo not drawn) [GSK1379748], the Kd is reported as 0.33 µM. `COc1cc(Nc2nccc(N3CCC(NC(=O)Nc4cc(C)ccc4C)C3)n2)cc(OC)c1OC` (stereo not drawn) [GSK1379762] gave a Kd of 0.24 µM. With `Cn1cncc1-c1ccc2ncnc(Nc3ccc(OCc4ccccc4)cc3)c2c1` [GW320571] the Kd was > 10 µM.

These compounds were tested on AURKC.
`Cn1ccc2ncnc(Oc3ccc(NC(=O)Nc4ccccc4)cc3)c21` was tested, and the Kd was 0.11 µM. `Cc1ccc(C(=O)Nc2ccc(Nc3ccnc4cc(-c5ccccn5)ccc34)cc2O)cc1.Cl` [GW440146] gave a Kd of 0.5 µM. For `COc1cc2ncn(-c3cc(OCC4CCCO4)c(C(N)=O)s3)c2cc1OC` (stereo not drawn) [GSK204607], the Kd was > 10 µM. `COc1cc(Nc2nccc(N3CCC(NC(=O)Nc4cc(C)ccc4C)C3)n2)cc(OC)c1OC` (stereo not drawn) [GSK1379762] showed a Kd of 0.2 µM.
